Measured values from PubChem BioAssay AID1159580 (chemical genetic matrix, 2015).
The whole screen tested about 5,500 compounds, of which about 2,000 (36%) were called active. Inconclusive results (about 18%) are left out. Rule as the data show it: active = normalized growth mostly below about 0.91 (no sharp cut-off); inconclusive = no clear call, values can overlap the other calls; inactive = mostly above about 0.92. This is one part of the list.

Test: chemical genetic growth profiling, strain panel (AID 1159580);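 also: tested at 20 µM; growth read once vehicle control cultures reached saturation at 30 °C; 1 = growth at the plate median or of vehicle wells; lower values mean less growth of the strain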
Settings: growth OD

Measured: normalized growth

CC(=O)OCC1=C(C(=O)O)N2C(=O)[C@@H](NC(=O)CSc3ccncc3)[C@H]2SC1
inactive: S. cerevisiae deletion strains, locus YJR043C, strain POL32, stronger effect = lower value 0.959 | S. cerevisiae deletion strains, locus YJR066W, strain TOR1, stronger effect = lower value 0.987 | S. cerevisiae deletion strains, locus YKL009W, strain mrt4, stronger effect = lower value 1 | S. cerevisiae deletion strains, locus YKL068W, stronger effect = lower value 0.982 | S. cerevisiae deletion strains, locus YKL085W, strain MDH1 (second series), stronger effect = lower value 0.975 | S. cerevisiae deletion strains, locus YKL085W, strain MDH1, stronger effect = lower value 0.975 | S. cerevisiae deletion strains, locus YKL160W, strain elf1, stronger effect = lower value 1.03 | S. cerevisiae deletion strains, locus YKR001C, strain vps1, stronger effect = lower value 0.994 | S. cerevisiae deletion strains, locus YKR026C, strain gcn3, stronger effect = lower value 1.03 | S. cerevisiae deletion strains, locus YKR091W, strain srl3, stronger effect = lower value 1.02 | S. cerevisiae deletion strains, locus YLL001W, strain dnm1, stronger effect = lower value 1.02 | S. cerevisiae deletion strains, locus YLL026W, stronger effect = lower value 1.01 | S. cerevisiae deletion strains, locus YLL041C, strain sdh2, stronger effect = lower value 1.02 | S. cerevisiae deletion strains, locus YLR027C, strain aat2, stronger effect = lower value 1.02 | S. cerevisiae deletion strains, locus YLR039C, strain RIC1, stronger effect = lower value 0.981 | S. cerevisiae deletion strains, locus YLR058C, strain SHM2, stronger effect = lower value 0.985 | S. cerevisiae deletion strains, locus YLR102C, strain apc9, stronger effect = lower value 0.988 | S. cerevisiae deletion strains, locus YLR113W, strain HOG1, stronger effect = lower value 0.974 | S. cerevisiae deletion strains, locus YLR221C, strain rsa3, stronger effect = lower value 1.03 | S. cerevisiae deletion strains, locus YLR258W, strain gsy2, stronger effect = lower value 1.01 | S. cerevisiae deletion strains, locus YLR262C, strain YPT6 (second series), stronger effect = lower value 1.07 | S. cerevisiae deletion strains, locus YLR262C, strain YPT6, stronger effect = lower value 0.926 | S. cerevisiae deletion strains, locus YLR268W, strain sec22, stronger effect = lower value 0.957 | S. cerevisiae deletion strains, locus YLR320W, strain mms22, stronger effect = lower value 1 | S. cerevisiae deletion strains, locus YLR330W, strain CHS5, stronger effect = lower value 0.98 | S. cerevisiae deletion strains, locus YLR342W, strain FKS1 (second series), stronger effect = lower value 0.986 | S. cerevisiae deletion strains, locus YLR342W, strain FKS1, stronger effect = lower value 1.03 | S. cerevisiae deletion strains, locus YLR357W, strain rsc2, stronger effect = lower value 1.05 | S. cerevisiae deletion strains, locus YLR370C, strain arc18, stronger effect = lower value 1.01 | S. cerevisiae deletion strains, locus YLR371W, strain rom2, stronger effect = lower value 0.994 | S. cerevisiae deletion strains, locus YLR384C, strain iki3, stronger effect = lower value 1.04 | S. cerevisiae deletion strains, locus YLR418C, strain cdc73, stronger effect = lower value 1.05 | S. cerevisiae deletion strains, locus YML016C, strain PPZ1, stronger effect = lower value 0.987 | S. cerevisiae deletion strains, locus YML032C, strain rad52, stronger effect = lower value 0.992 | S. cerevisiae deletion strains, locus YML120C, strain ndi1, stronger effect = lower value 1.03 | S. cerevisiae deletion strains, locus YML124C, strain tub3, stronger effect = lower value 0.994 | S. cerevisiae deletion strains, locus YMR058W, strain fet3, stronger effect = lower value 1.01 | S. cerevisiae deletion strains, locus YMR078C, strain ctf18, stronger effect = lower value 0.987 | S. cerevisiae deletion strains, locus YMR125W, strain sto1, stronger effect = lower value 1.02 | S. cerevisiae deletion strains, locus YMR129W, stronger effect = lower value 1.02 | S. cerevisiae deletion strains, locus YMR205C, strain PFK2, stronger effect = lower value 1.02 | S. cerevisiae deletion strains, locus YMR223W, strain ubp8, stronger effect = lower value 1.01 | S. cerevisiae deletion strains, locus YMR231W, strain pep5, stronger effect = lower value 1.01 | S. cerevisiae deletion strains, locus YMR263W, strain SAP30, stronger effect = lower value 1 | S. cerevisiae deletion strains, locus YMR307W, strain GAS1, stronger effect = lower value 0.972 | S. cerevisiae deletion strains, locus YNL067W, strain RPL9B, stronger effect = lower value 1.01 | S. cerevisiae deletion strains, locus YNL071W, strain lat1, stronger effect = lower value 1.01 | S. cerevisiae deletion strains, locus YNL183C, strain NPR1, stronger effect = lower value 0.924 | S. cerevisiae deletion strains, locus YNL209W, strain ssb2, stronger effect = lower value 1.02 | S. cerevisiae deletion strains, locus YNL233W, strain BNI4, stronger effect = lower value 1.02 | S. cerevisiae deletion strains, locus YNL248C, strain rpa49, stronger effect = lower value 1.02 | S. cerevisiae deletion strains, locus YNL250W, strain rad50, stronger effect = lower value 0.99 | S. cerevisiae deletion strains, locus YNL271C, strain bni1, stronger effect = lower value 1 | S. cerevisiae deletion strains, locus YNL298W, strain CLA4, stronger effect = lower value 0.992 | S. cerevisiae deletion strains, locus YNL307C, strain MCK1, stronger effect = lower value 0.993 | S. cerevisiae deletion strains, locus YNL322C, strain KRE1 (second series), stronger effect = lower value 1.03 | S. cerevisiae deletion strains, locus YNL322C, strain KRE1, stronger effect = lower value 0.997 | S. cerevisiae deletion strains, locus YNR049C, strain mso1, stronger effect = lower value 1.02 | S. cerevisiae deletion strains, locus YNR052C, strain pop2, stronger effect = lower value 0.991 | S. cerevisiae deletion strains, locus YOL012C, strain htz1 0.881 | S. cerevisiae deletion strains, locus YOL147C, strain pex11, stronger effect = lower value 1 | S. cerevisiae deletion strains, locus YOR001W, strain rrp6, stronger effect = lower value 1.04 | S. cerevisiae deletion strains, locus YOR061W, strain CKA2, stronger effect = lower value 0.969 | S. cerevisiae deletion strains, locus YOR069W, strain VPS5, stronger effect = lower value 0.985 | S. cerevisiae deletion strains, locus YOR070C, strain gyp1, stronger effect = lower value 1.01 | S. cerevisiae deletion strains, locus YOR080W, strain dia2, stronger effect = lower value 1.05 | S. cerevisiae deletion strains, locus YOR083W, strain WHI5, stronger effect = lower value 1.05 | S. cerevisiae deletion strains, locus YOR106W, strain vam3, stronger effect = lower value 1.05 | S. cerevisiae deletion strains, locus YOR136W, strain idh2, stronger effect = lower value 0.983 | S. cerevisiae deletion strains, locus YOR144C, strain elg1, stronger effect = lower value 0.985 | S. cerevisiae deletion strains, locus YOR184W, strain ser1, stronger effect = lower value 0.995 | S. cerevisiae deletion strains, locus YOR231W, strain MKK1, stronger effect = lower value 0.985 | S. cerevisiae deletion strains, locus YOR265W, strain rbl2, stronger effect = lower value 1.02 | S. cerevisiae deletion strains, locus YOR270C, strain vph1, stronger effect = lower value 1.07 | S. cerevisiae deletion strains, locus YOR290C, strain snf2, stronger effect = lower value 0.998 | S. cerevisiae deletion strains, locus YOR316C, strain cot1, stronger effect = lower value 0.981 | S. cerevisiae deletion strains, locus YPL051W, strain arl3, stronger effect = lower value 1.04 | S. cerevisiae deletion strains, locus YPL078C, strain atp4, stronger effect = lower value 1.05 | S. cerevisiae deletion strains, locus YPL106C, strain sse1, stronger effect = lower value 1.02 | S. cerevisiae deletion strains, locus YPL240C, strain hsp82, stronger effect = lower value 1.02 | S. cerevisiae deletion strains, locus YPL241C, strain CIN2, stronger effect = lower value 0.988 | S. cerevisiae deletion strains, locus YPL256C, strain CLN2, stronger effect = lower value 1.01 | S. cerevisiae deletion strains, locus YPR119W, strain clb2, stronger effect = lower value 0.982 | S. cerevisiae deletion strains, locus YPR141C, strain kar3, stronger effect = lower value 0.991 | S. cerevisiae deletion strains, locus YPR163C, strain tif3, stronger effect = lower value 0.991 | S. cerevisiae deletion strains, locus YPR167C, strain met16, stronger effect = lower value 1 | S. cerevisiae deletion strains, strain wtn01, stronger effect = lower value 0.995 | S. cerevisiae strains, strain wild type, stronger effect = lower value 0.982
